Experimental data published in PubChem BioAssay (Tox21).
Inconclusive results are not listed. Calls of active or inactive are those of the source. The call rests on the fitted dose curve; in most records, active means well fitted inhibition curve with a large enough effect in the signal ratio in the repeat runs (not every such curve was filed as active); inconclusive means weak or mixed curves, or effect the other way; inactive means no such curve, though single readings can be large or run the other way; the % refers to the signal ratio.

These compounds were tested against Peroxisome proliferator-activated receptor delta (Homo sapiens) (UniProt Q03181) (assay: qHTS assay to identify small molecule antagonists of the peroxisome proliferator-activated receptor delta (PPARd) signaling pathway (AID 743215;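 further: cells stimulated with agonist L165041 at 300 nM final during compound exposure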)). Details: HEK293H PPARd-UAS-bla, beta-lactamase FRET ratio, antagonist, 17 h; series mostly up to 62 µM.
Description: U.S. Tox21 Program National Center for Advancing Translational Sciences [NCATS] NIH Chemical Genomics Center [NCGC] U.S. Environmental Protection Agency [EPA] National Institutes of Environmental Health Sciences [NIEHS] National Toxicology Program [NTP] U.S. Food and Drug Administration [FDA] Tox21 Assay Overview: The peroxisome proliferator-activated receptors (PPARs) are lipid-activated transcription factors of the nuclear receptor superfamily with three distinct subtypes namely PPAR alpha, PPAR delta (PPARd) and PPAR gamma. All these subtypes heterodimerizes with Retinoid X receptor (RXR) and have different physiological functions. […] To identify the compounds that inhibit PPAR-delta signaling, GeneBLAzer PPAR delta UAS-bla HEK293H cell line (Invitrogen, Carlsbad, CA, USA) containing a beta-lactamase reporter gene under the control of an Upstream Activator Sequence (UAS) was used to screen the Tox21 compound library.
Tox21 Assay Protocol Summary: PPARd-bla cells were dispensed at 3000 cells/5uL/well in 1536-well black wall/clear bottom plates using a Multidrop Combi (Thermo Fisher Scientific, Waltham, MA) dispenser. After the assay plates were incubated at 37 C and 5% CO2 for 5 h, 23 nL of compounds dissolved in DMSO, positive controls or DMSO only was transferred to the assay plate by a Pintool station (Kalypsys, San Diego, CA), followed by addition of 1ul L165041 (300 nM, final concentration in the wells). The assay plates were incubated at 37 C for 17 h, and then 1 uL of LiveBLAzerTM B/G FRET substrate was added using a Bioraptr Flying Reagent Dispenser (FRD) workstation (Beckman Coulter, Indianapolis, IN, USA). The assay plates were incubated at room temperature for 2 h and fluorescence intensity was measured by an Envision plate reader (PerkinElmer, Shelton, CT).

Chain of Peroxisome proliferator-activated receptor delta (Homo sapiens) (Q03181 whole entry, looked up): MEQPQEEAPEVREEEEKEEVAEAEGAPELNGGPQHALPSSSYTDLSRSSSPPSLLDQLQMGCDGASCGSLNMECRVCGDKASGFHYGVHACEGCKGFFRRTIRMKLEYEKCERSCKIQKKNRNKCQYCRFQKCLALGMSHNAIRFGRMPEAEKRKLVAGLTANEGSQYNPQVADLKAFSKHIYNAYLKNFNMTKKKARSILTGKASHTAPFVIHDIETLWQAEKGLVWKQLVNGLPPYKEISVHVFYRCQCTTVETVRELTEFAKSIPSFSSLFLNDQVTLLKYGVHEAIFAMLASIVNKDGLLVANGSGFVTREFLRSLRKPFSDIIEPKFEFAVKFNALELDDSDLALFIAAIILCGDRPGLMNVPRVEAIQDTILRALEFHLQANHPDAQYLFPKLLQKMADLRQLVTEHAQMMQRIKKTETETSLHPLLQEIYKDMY

| SMILES | outcome |
| --- | --- |
| O=[N+]([O-])c1cc([As](=O)(O)O)ccc1O | inactive |
| Cc1cccc(C)c1N | inactive |
| CN(C)NC(=O)CCC(=O)O | inactive |
| CN1C(=O)CCS(=O)(=O)C1c1ccc(Cl)cc1 (stereo not given) | inactive |
| O=C(O)C1C(C(=O)O)C2(Cl)C(Cl)=C(Cl)C1(Cl)C2(Cl)Cl (stereo not given) | inactive |
| O=C(O)COc1ccccc1 | inactive |
| COC(=O)Nc1cccc(OC(=O)Nc2cccc(C)c2)c1 | inactive |
| ClCCOCCCl | inactive |
| COS(=O)(=O)OC | inactive |
| CC(C)(C)C(=O)CCl | inactive |
| O=C/C=C/c1ccccc1 | inactive |
| Oc1c(Br)cc(Br)cc1Br | inactive |
| Cc1cccc(C)c1NC(=O)CN1CCCC1=O | inactive |
| CCOP(=S)(OCC)Oc1ccc([N+](=O)[O-])cc1 | inactive |
| Nc1nc(N)nc(NC2CC2)n1 | inactive |
| COc1nc(NC(C)C)nc(NC(C)C)n1 | inactive |
| CCOC(=O)CC(SP(=O)(OC)OC)C(=O)OCC (stereo not given) | inactive |
| CCOc1ccc(N)cc1 | inactive |
| Cl[C@H]1OCCO[C@@H]1Cl | inactive |
| Nc1ncc([N+](=O)[O-])s1 | inactive |

| SMILES | outcome |
| --- | --- |
| CCCOC(=O)c1ccccc1C(=O)OCCC | inactive |
| Nc1cccc(Cl)c1 | inactive |
| C[C@H]1C(=O)O[C@@H]2CCN3CC=C(COC(=O)[C@](C)(O)[C@]1(C)O)[C@H]23 | inactive |
| CCCCC(CC)C(=O)Cl (stereo not given) | inactive |
| CC(=O)C1CCOC1=O (stereo not given) | inactive |
| CC(C)CCCCCCOC(=O)c1ccccc1C(=O)OCCCCCCC(C)C | inactive |
| ClC(Cl)c1ccccc1 | inactive |
| CNC(=O)O/N=C/C(C)(C)S(C)=O (stereo not given) | inactive |
| Cc1cccc(N)c1 | inactive |
| CNC(=O)O/N=C/C(C)(C)SC | inactive |
| CNC(=O)O/N=C(\SC)C(=O)N(C)C | inactive |
| CN(C)C(=O)Cl | inactive |
| Cc1ccccc1N | inactive |
| COc1cc(-c2ccc(N)c(OC)c2)ccc1N | inactive |
| COP(=S)(OC)Oc1ccc(SC)c(C)c1 | inactive |
| Cc1cccc(N)c1C | inactive |
| CCNc1nc(Cl)nc(NC(C)C)n1 | inactive |
| FC(F)(F)c1ccc(Cl)cc1 | inactive |
| N#CN=C(N)N | inactive |
| Cc1cc(Cl)ccc1OC(C)C(=O)O (stereo not given) | inactive |
